Reference: ChEMBL document CHEMBL1157539, “Thousands of chemical starting points for antimalarial lead identification” (Nature, 2010)

How the values were obtained:
Format in all cases: functional
Plasmodium falciparum [1] = assay: GSK_TCMDC: Inhibition of Plasmodium falciparum 3D7 in whole red blood cells, using parasite LDH activity as an index of growth. Test compounds present at 2uM
Plasmodium falciparum [2] = assay: GSK_TCMDC: Inhibition of Plasmodium falciparum Dd2 in whole red blood cells, using parasite LDH activity as an index of growth. Test compounds present at 2uM
HepG2 = assay: GSK_TCMDC: Percent inhibition of human HepG2 cell line. Test compounds present at 10uM.

SMILES	Inhibition (Plasmodium falciparum [1])	Inhibition (Plasmodium falciparum [2])	Inhibition (HepG2)
C=CCOC(=O)N1CCC(CNCc2ccc(-c3cccc(-c4nc5cccc(C)c5[nH]4)c3)cc2)C1.O=C(O)C(F)(F)F (centres undefined)	100%	99%	25%
O=C(Nc1cccc(CN2CCCN(Cc3cccc(O)c3)CC2)c1)c1ccc(-c2ccccc2)cc1.O=C(O)C(F)(F)F	100%	66%	28%
C[C@H](Cc1ccc(C[C@@H](C)NCC(O)c2cc(Cl)c(N)c(Cl)c2)cc1)NCC(O)c1cc(Cl)c(N)c(Cl)c1 (some centres undefined)	98%	50%	26%
O=C(/C=C/c1ccc(Cl)c(Cl)c1)NCCCCCN1CCC(NC(=O)c2cc(Cl)ccc2F)CC1	92%	32%	48%
COc1cc(NC(=O)c2ccc(-c3ccc(C(C)=O)cc3)s2)ccc1OCCN1CCCC1	100%	63%	31%
CC(C)[C@H](NC(=O)c1c(CN2CCC(N3CCCCC3)CC2)c(-c2ccccc2)nc2cc(O)ccc12)c1ccccc1	100%	73%	10%
CCC[C@@H]([C@@H](CC(C)C)C(=O)N[C@@H](CCC/N=C(/N)NS(C)(=O)=O)C(=O)Nc1nccs1)N(O)C=O	95%	41%	10%
O=C(Nc1cccc(CN2CCCN(Cc3ccsc3)CC2)c1)c1cc2ccccc2s1.O=C(O)C(F)(F)F	96%	29%	25%
CC1(C)CCC(=Cc2ccc(Cl)cc2)CC1(O)Cn1ccnc1 (centres undefined)	99%	74%	0%
COc1ccccc1C1CN(CCNC(=O)c2nc(C)c[nH]2)Cc2ccccc2O1 (centres undefined)	90%	86%	4%
CCC1CN(S(=O)(=O)c2ccc3c(c2)NC(=O)CC(=O)N3)c2cc(Cl)ccc2O1 (centres undefined)	99%	65%	0%
CC(C)CCNCc1ccc(OCc2ccccc2COc2ccc(CNCCC(C)C)cc2I)c(I)c1.Cl	100%	78%	99%
CCCN1CCN(c2ccc(NS(=O)(=O)c3ccc(C(=O)Nc4ccc(Cl)cc4)cc3)cc2)CC1.O=C(O)C(F)(F)F	100%	50%	4%
CN(C)CCC=C1c2ccccc2Sc2c(O)cc(Cl)cc21.O=C(O)/C=C\C(=O)O	100%	80%	8%
CCOC(=O)c1ccc(OCCCCCCOc2ccc(Br)cc2)cc1	98%	0%	12%
Cn1cnc(CCNC(=O)c2ccc(-c3ccc(-c4nc5cc(F)ccc5[nH]4)cc3)cc2)c1	92%	15%	17%
CCCc1cc(OC)c(CC2c3cccc(O)c3CCN2C)cc1OC.Cl (centres undefined)	100%	99%	3%
CNC(=O)c1ccc2nc(C3CC3)n(CC3CCN(S(=O)(=O)c4cccc(Cl)c4)CC3)c2c1.O=C(O)C(F)(F)F	100%	100%	0%
COc1ccc(NC(=O)CCNc2cc(C)nc(NCCc3ccc(F)cc3)n2)cc1.O=C(O)C(F)(F)F	98%	3%	27%
CCCC(CNCc1cccc(I)c1)CNc1cc(=O)c2ccccc2[nH]1 (centres undefined)	100%	96%	0%
CN1CCCN(Cc2cccc(-c3cccc(NS(=O)(=O)c4cccc5cccnc45)c3)c2)CC1.O=C(O)C(F)(F)F	97%	74%	21%
COc1cc(NC2=NS(=O)(=O)c3cc(Cl)ccc3N2C)cc(OC)c1OC.O=C(O)C(F)(F)F	100%	100%	0%
COc1ccc(CCNC(=O)c2cc(C)ccc2O)cc1-c1ccc(C(C)(C)C)cc1	97%	94%	1%
O=C(Nc1cc(C(F)(F)F)ccc1-n1cncn1)C1(c2ccccc2)CC1	100%	100%	11%
Cc1ccc2c(=NN=CC=Cc3ccccc3)cc(C)[nH]c2c1	92%	13%	3%
CCCCCC(C)C(C)c1cc(OC(N)=O)c2c(c1)OC(C)(C)C=C2c1ccncc1 (centres undefined)	96%	0%	81%
Clc1ccc2c(NCc3ccc4c(c3)OCO4)ccnc2c1	100%	97%	6%
O=C(Nc1ccccc1Oc1ccccc1)NC1CCN(c2ccnc3cc(Cl)ccc23)C1.O=C(O)C(F)(F)F (centres undefined)	99%	74%	0%
